Data on 13 compounds can be found in PubChem BioAssay (NCI).

Holding throughout (assay): NCI-60 one-dose screen, 48 h (100 = growth as untreated, 0 = no growth, -100 = all killed)
Holding throughout (conditions): 10 µM unless noted

Test [1] has as its system NCI-H23 lung.
In test [2] the test system is NCI-H226 lung.
The test system of test [3] is NCI-H322M lung.
Test [4] relates to HOP-62 NSCLC.
The test system of test [5] is NCI-H460 lung.
In test [6] the test system is HOP-92 NSCLC.
Test [7] deals with NCI-H522 lung.
The test system of test [8] is A549/ATCC NSCLC.
In test [9] the test system is 786-0 renal.
For test [10], the system named is COLO 205 colon.

The panel holds about 83,000 compounds, 20% with a hit somewhere; the sample as a whole holds those more often.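 The test compound was applied at a single concentration to cells in 96-well plates for 48 hours, and percent growth was recorded.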 Unmarked numbers belong to inactive results. Activity calls are given as the source filed them. How the source made its calls: active means growth percent below 10; inactive means the rest.

As to `Cc1ccc(/C=C(/C#N)n2nnc3cccc(F)c32)cc1`, the growth is 4.73% (active) in [1]; 23% in test [2]; 16.3% in test [3]; 21.8% in test [4]; -34.8% (active) in test [5]; -6.05% (active) in test [6]. The growth was 11.6% in test [7], 11.5% in test [8], 1.78% (active) in test [9] and -19.5% (active) in test [10].

Take `CC(=O)c1cc2c(N)c(C(=O)Nc3cccc4ccncc34)sc2nc1C`: the growth in test [1] was 102%; in [2], 104%; in test [3] it was 105%; in test [4] it was 91.8%; in test [5], 104%; in test [6] it was 75.2%. The growth in test [7] is 96%; in test [8], 97.9%; in test [9], 98.5%; in test [10], 102%.

In the case of `N/C(=N\C(N)=N\c1nc2ccccc2s1)c1ccnc(Br)c1`, the growth is 44.5% in test [1]; 60.1% in test [2]; 97.4% in test [3]; 29.8% in test [4]; 16.4% in test [5]; 47% in test [6]. Moreover, the growth in test [7] was 9.9% (active); in [8], 61.3%; in [9], 32.2%; in test [10] it was 21.4%.

Turning to `COC(=O)C(CC=O)C(=O)C(=O)Nc1cccc(C(F)(F)F)c1` (stereo not given), the growth in test [1] was 101%; in test [2] it was 98.7%; in [3], 97.3%; in test [4] it was 82.2%; in test [5], 98.6%; in [6], 95.1%. The growth is 87.2% in [7], 78.1% in test [8], 107% in test [9] and 110% in test [10].

As for `CNC(=O)c1cc(Cn2nc(C)c(NC(=O)Nc3ccc(Cl)c(C(F)(F)F)c3)c2C)ccn1`, the growth in test [1] was 97.8%; in test [2], 96.6%; in [3], 94.5%; in test [4], 93.4%; in test [5] it was 100%; in [6], 106%. Besides, the growth in [7] was 71.5%; in [8], 70%; in [9], 100%; in [10] it was 99.9%.

As to `CCN(Cc1ccccc1)c1ccc(C=O)cc1`, the growth is 96.3% in test [1]; 2.99% (active) in test [2]; 93.9% in [3]; 108% in test [4]; 100% in test [5]; 81.9% in test [6]. Further, the growth is 100% in test [7], 98.1% in [8], 102% in [9] and 113% in test [10].

Consider `Oc1ccc(OCCOc2ccc(O)cc2)cc1`, for which the growth in test [1] is 57.2%; in test [2], 92%; in [3], 82.1%; in test [4], 87.6%; in test [5], 48.5%; in test [6], 94.2%. Also, the growth in [7] is 30.9%; in test [8] it was 35%; in test [9], 28.3%; in test [10] it was 108%.

On to `COc1ccc(/C=N/NC(=O)c2cnn3c2NC(c2ccccc2)C3)cc1OC` (stereo not given), for which the growth in [1] is 73.9%; in test [2], 94.1%; in test [3], 75.4%; in test [4], 60%; in [5] it was 28.3%; in test [6], 73.2%. Further, the growth in [7] is 42.8%; in test [8], 54.2%; in test [9], 76.2%; in test [10] it was 45.7%.

Consider `Cc1cnc(C(=O)Nc2nc3ccc(S(=O)(=O)Nc4ccc(C(C)(C)C)cc4)cc3[nH]2)cn1`, for which the growth in [1] was 37.4%; in test [2], 31.3%; in test [3], 41.6%; in test [4], 42.5%; in test [5], 1.67% (active); in test [6], 37.4%. Besides, the growth is 24.4% in test [7], 21.6% in [8], 22.7% in [9] and 6.64% (active) in test [10].

Regarding `c1ccc(-c2cn3c(ccc4ccccc43)n2)cc1`, the growth was 70.5% in test [1]; 79% in test [2]; 77.5% in test [3]; 68.4% in test [4]; 20.6% in test [5]; 65.6% in test [6]. The growth in [7] was 44.5%; in [8] it was 47.1%; in [9], 81.7%; in test [10], 41.9%.

With `Cc1cccc(C)c1N=c1oc2ccc(Cl)cc2nc1-c1ccccc1O`, the growth in [1] was 78.6%; in test [2] it was 88.1%; in test [3], 88.6%; in test [4], 112%; in test [5], 97.2%; in test [6] it was 55.9%. Further, the growth in test [7] was 82.9%; in test [8] it was 96.7%; in test [9] it was 90%; in test [10] it was 89.7%.

As for `O=C(N/N=C/c1cc2ccccc2n2nnnc12)Nc1ccccc1`, the growth in test [1] was 100%; in test [2] it was 103%; in [3] it was 105%; in test [4] it was 100%; in [5], 105%; in test [6], 105%. Moreover, the growth in test [7] was 93.6%; in test [8] it was 97.7%; in test [9] it was 91.5%; in test [10], 108%.

Turning to `CN1CCN(C(=O)[C@]23CCC(C)(C)C[C@H]2C2=CC[C@@H]4[C@@]5(C)C/C(=C/c6ccncc6)C(=O)C(C)(C)[C@@H]5CC[C@@]4(C)[C@]2(C)CC3)CC1`, the growth was 72.4% in test [1]; 68.7% in test [2]; 87.6% in [3]; 83.1% in [4]; 33.1% in test [5]; 41% in [6]. Besides, the growth is 55.9% in test [7], 43.8% in test [8], 67.2% in test [9] and 41.9% in test [10].
